MsrA inh: bovine MsrA enzyme inhibitors, primary screen, biochemical, absorbance, HTS; AID 651718, 2012; Methionine sulfoxide reductase A (Bos taurus); inhibition, % at 15.5 µM; purified bovine MsrA, absorbance read-out; actives 0.75% (n = 360,000); in the data active = inhibition above about 4.5%
PKA-R1A activ: activators of PKA-R1A holoenzyme, primary screen, biochemical, fluorescence polarization, Cy5-IP20, bovine R1A, mouse PKAc; cAMP-dependent protein kinase type I-alpha regulatory subunit (Bos taurus) + …; PKA-R1A dissociation; scaled: DMSO 0%, 113 µM cGMP 100%; activation, % at 11.4 µM; actives 0.083% (n = 340,000);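 active = percent activation above the mean of all tested compounds plus 3 SD, cut at about 19% in these data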;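 note: higher means more PKAc released from R1A so a rise in polarization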
PKA-R2B activ: activators of PKA-R2B holoenzyme, primary screen, biochemical, fluorescence polarization, Cy5-IP20, human; activation, % at 11.4 µM; actives 0.079% (n = 340,000); cAMP-dependent protein kinase catalytic subunit beta (Homo sapiens) + cAMP-dependent …; PKA-R2B holoenzyme dissociation; R2B truncated from residue 108, S112A mutant; 0% DMSO only, 100% 113 µM cGMP; AID 504700, 2011;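 active = activation above a cutoff set at the mean over all compounds plus 3 SD, cut at about 18% in these data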;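 note: higher means more holoenzyme dissociation and a rise in polarization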
Target sequence (P31323 whole entry, looked up, other chains not shown, the tested form may be a part): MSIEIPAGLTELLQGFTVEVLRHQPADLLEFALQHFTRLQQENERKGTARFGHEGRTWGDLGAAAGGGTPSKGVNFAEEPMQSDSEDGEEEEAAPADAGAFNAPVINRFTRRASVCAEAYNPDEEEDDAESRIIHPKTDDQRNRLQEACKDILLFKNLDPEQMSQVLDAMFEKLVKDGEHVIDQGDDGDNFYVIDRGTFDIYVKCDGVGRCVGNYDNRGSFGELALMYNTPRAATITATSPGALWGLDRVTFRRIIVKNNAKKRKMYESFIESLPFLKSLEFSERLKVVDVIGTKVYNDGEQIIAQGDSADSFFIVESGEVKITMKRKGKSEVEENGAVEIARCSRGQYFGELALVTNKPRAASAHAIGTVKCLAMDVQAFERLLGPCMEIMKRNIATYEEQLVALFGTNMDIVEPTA
bovine MsrA act: bovine MsrA enzyme activators, primary screen, biochemical, absorbance, HTS; Methionine sulfoxide reductase A (Bos taurus); purified bovine MsrA, absorbance read-out; activation, % at 10.6 µM; actives 0.3% (n = 360,000); AID 602163, 2012; in the data active = activation above about 7.5%
MsrA activ conf: bovine MsrA activators, retest, confirmation, biochemical, absorbance, HTS. shares compounds with bovine MsrA act. actives 12% (n = 1,000). purified bovine MsrA, absorbance read-out. activation, % at 10.6 µM; in the data active = activation above about 4%;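 note: enzyme coupled to thioredoxin and thioredoxin reductase with NADPH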
Of the large screens only hits and unclear results are named; the others gave an inactive call (follow-up assays come after a bar, where shown). A selection: hits, their analogues and other compounds. The true share with any hit is near 1.1%.

CN1C[C@@H]2[C@@H]3C(=O)N(Cc4ccccc4)C(=O)[C@@H]3[C@](Cc3ccccc3)(C1=O)N2C(=O)c1ccc(C(C)(C)C)cc1	bovine MsrA act 8.8 | MsrA activ conf inactive
N#CC(c1nc2ccccc2nc1N1CCCC1)S(=O)(=O)c1cccs1 (centres undefined)	bovine MsrA act 10.0 | MsrA activ conf inactive
COC(=O)c1cc2c(c3c4cc(F)ccc4n(S(=O)(=O)c4cccc(C)c4)c13)C(=O)N(Cc1ccc(N(C)C)cc1)C2	none (no result: PKA-R1A activ, PKA-R2B activ, bovine MsrA act)
CCC(=O)Nc1ccc(C(=O)Nc2cccnc2)cc1	bovine MsrA act 15 | MsrA activ conf inactive
Nc1[nH]c(C(=O)c2ccccc2)c(-c2ccc(Cl)cc2)c1C(=O)c1c[nH]c2ccc(Br)cc12	none (no result: PKA-R1A activ, PKA-R2B activ, bovine MsrA act)
N#Cc1ccc2sn(-c3ccccc3)c(=O)c2c1	bovine MsrA act 12 | MsrA activ conf 8.9
COc1ccc(NC(=S)NCc2cccs2)cc1	none
COC(=O)c1ccc(NC(=O)C(C)Oc2ccccc2)cc1 (centres undefined)	none
CCOC(=O)C1=CN(Cc2cccc(F)c2)S(=O)(=O)NC1CCc1ccccc1 (centres undefined)	none
COc1cccc(-c2cc3nc(NCCN4CCCC4)n(C)c(=O)c3s2)c1	bovine MsrA act 12 (no result: PKA-R1A activ, PKA-R2B activ) | MsrA activ conf inactive
CCN(CC)C1=N/C(=C\c2ccc(OC)cc2)C(=O)N1c1ccccc1	bovine MsrA act 20 | MsrA activ conf inactive
Cc1ccc(S(=O)(=O)N2CCN(C(=O)COC(=O)COc3ccccc3)CC2)cc1	bovine MsrA act 9.9 | MsrA activ conf inactive
COc1ccc(N2CC(NC(=O)c3ccc4ccccc4c3)CC2=O)cc1OC (centres undefined)	bovine MsrA act 11 | MsrA activ conf inactive
Cc1c(NC(=O)Cn2[nH]c(=O)c3ccccc3c2=O)c(=O)n(-c2ccccc2)n1C	bovine MsrA act 23 | MsrA activ conf inactive
O=Nc1c(O)c2ccccc2c2ccccc12	bovine MsrA act 20 | MsrA activ conf 13
N#C/C(=C\c1ccc[nH]1)C(=O)Nc1ccccc1F	none
CCCCc1nnn2c1C1c3cc(-c4cccnc4)ccc3CCN1C(=O)C2 (centres undefined)	none (no result: PKA-R1A activ, PKA-R2B activ, bovine MsrA act)
Cc1cccc(NCc2ccccc2O)c1C	bovine MsrA act 15 | MsrA activ conf inactive
C[C@@H]1ON(C)[C@H]2C[C@H]3c4cc(N5CCCCC5)ccc4CCN3C[C@@H]12	none (no result: PKA-R1A activ, PKA-R2B activ, bovine MsrA act)
CCOc1ccc(C2CC(=O)c3c([nH]c(C(=O)OC)c3C)C2)cc1OC (centres undefined)	none
CCC(CO)Nc1ccn2nc(-c3cccc(Cl)c3)cc2n1 (centres undefined)	none (no result: PKA-R1A activ, PKA-R2B activ)
Cc1cccc(C)c1NC(=O)CN(C)C(=O)CCc1nc2sc3c(c2c(=O)[nH]1)CCCC3	bovine MsrA act 8.8 | MsrA activ conf inactive
CN(C)CCCNC(=O)c1ccc(-c2nc(-c3ccc(Cl)cc3)cs2)cc1	bovine MsrA act 8.3 | MsrA activ conf inactive
Cc1ccc(-n2nnnc2CNC(=O)C2CC(=O)N(c3ccc(F)cc3)C2)cc1C (centres undefined)	bovine MsrA act 7.7 | MsrA activ conf inactive
COc1ccccc1CC(=O)NCC1CCCO1 (centres undefined)	bovine MsrA act 8.4 | MsrA activ conf inactive
Cc1c(C2Nc3ccccc3C2C)[nH]c2ccccc12 (centres undefined)	none (no result: PKA-R1A activ, PKA-R2B activ, bovine MsrA act)
CC(C)(C)OC(=O)NCc1ccc(CNC(=O)c2[nH]cnc2C(=O)NC2CCN(C(=O)OC(C)(C)C)CC2)cc1	bovine MsrA act 12 (no result: MsrA inh) | MsrA activ conf inactive
O=C(CSC(=S)N1CCOCC1)c1cc2ccccc2oc1=O	none (no result: MsrA inh)
COC(=O)c1sccc1NC(=O)CN1CCN(c2ccc(F)cc2)CC1	bovine MsrA act 9.1 | MsrA activ conf inactive
CCn1c(=O)cc(OCC(=O)O)c2ccccc21	bovine MsrA act 14 | MsrA activ conf inactive
COC(=O)C1=C(C)N(C)C(=NCc2cccc(C(F)(F)F)c2)NC1c1ccc(F)cc1 (centres undefined)	none (no result: PKA-R1A activ, PKA-R2B activ, bovine MsrA act)
COc1ccccc1CNC(=O)C(CCSC)NC(=O)C1CCC(C)CC1 (centres undefined)	bovine MsrA act 9.0 | MsrA activ conf inactive
C#CC(C)(O)C1CC(CC(=O)O)C1(C)C (centres undefined)	bovine MsrA act 10 (no result: MsrA inh) | MsrA activ conf inactive
COc1ccccc1NC(=O)CN1CCN(c2ccc(F)cc2)CC1	none
O=C1C(Nc2ccc(O)cc2)=C/C(=N/S(=O)(=O)c2cccs2)c2ccccc21	MsrA inh 49, bovine MsrA act 9.9 | MsrA activ conf 7.9
CC(=O)N(C)c1ccc(N=Nc2c(C)[nH]n(-c3ccccc3)c2=O)cc1	bovine MsrA act 8.0 | MsrA activ conf inactive
CCOC(=O)C(C)(C)CC#CCN(CC#Cc1ccccc1)S(=O)(=O)c1ccc(C)cc1	none (no result: PKA-R1A activ, PKA-R2B activ, bovine MsrA act)
O=C(CCN1C(=O)S/C(=C\c2ccc(F)cc2)C1=O)Nc1ccc(C(=O)O)c(O)c1	none
Oc1cccc2oc(=S)[nH]c12	bovine MsrA act 12 | MsrA activ conf inactive
c1ccc(-c2nc3ccccc3nc2-c2ccc(CN3CCC(c4nc5ccccc5[nH]4)CC3)cc2)cc1	none (no result: PKA-R1A activ, PKA-R2B activ, bovine MsrA act)
O=C(NCc1ccccc1Cl)[C@H]1CCCN1C(=O)[C@H]1CCCN1C(=O)c1cccs1	bovine MsrA act 9.2 (no result: PKA-R1A activ, PKA-R2B activ) | MsrA activ conf inactive
COc1ccc(S(=O)(=O)N2CCCc3nc(-c4ccccc4)ccc32)cc1	none (no result: PKA-R1A activ, PKA-R2B activ, bovine MsrA act)
N#C/C(=C\c1ccc(OCC(N)=O)cc1)C(=O)NC1CC1	bovine MsrA act 13 | MsrA activ conf inactive
Cc1ccc(C)c(OC(C)C(=O)Nc2ccc(S(=O)(=O)Nc3nccs3)cc2)c1 (centres undefined)	none
CCCCNC(=O)C[C@H]1C[C@@]2(C(=O)OC)C(=C[C@H](COCc3ccccc3)O[C@@H]2C)N(Cc2ccc3c(c2)OCO3)C1=O	none (no result: PKA-R1A activ, PKA-R2B activ, bovine MsrA act)
Cc1ccc(F)cc1C(=O)N1CCCCC1c1cc(C(=O)Nc2ccc(F)c(Cl)c2)no1 (centres undefined)	none (no result: PKA-R1A activ, PKA-R2B activ)
O=C(O)c1ccccc1C(=O)Nc1n[nH]c(=S)s1	bovine MsrA act 8.7 | MsrA activ conf inactive
O=C1CC(C(=O)Nc2ccc(Cl)c(Cl)c2)S/C(=N\N=C\c2ccco2)N1 (centres undefined)	none
COC(=O)N1C[C@@H]2Oc3nccnc3O[C@@H]2C[C@@H]1c1ccccc1Br	none (no result: PKA-R1A activ, PKA-R2B activ, bovine MsrA act)
CCc1nc2ccc(C(=O)Nc3ccc(NC(C)=O)cc3)cn2c1N(C)CCC(C)C	bovine MsrA act 8.8 (no result: PKA-R1A activ, PKA-R2B activ) | MsrA activ conf inactive
CCn1cnnc1SCC(=O)c1c(N)n(C2CC2)c(=O)[nH]c1=O	none
CCOC(=O)N(C)c1c(CC)nc2c(OCCC3CCCCC3)cccn12	none (no result: PKA-R1A activ, PKA-R2B activ)
COC(=O)[C@]12C[C@H](CC(=O)NCc3cccs3)C(=O)N(Cc3ccccc3)C1=C[C@H](C(C)C)O[C@@H]2C1CC1	none (no result: PKA-R1A activ, PKA-R2B activ, bovine MsrA act)
